# In PubChem BioAssay (NCATS):
# Several values for one entry are separate records, joined by “and”; a condition that tells them apart may be missing. Equal entries are not always repeated. Inconclusive results are not listed. Where a structure was tested more than once in an assay, its records may differ in their call. A number with no mark means an inactive call. Calls follow the shape of the dose curve; as a rule, active = well fitted inhibition curve with a large enough effect; inconclusive = small, poorly fitted or top-dose-only effect; inactive = flat fitted curve, though single readings scatter. Where a SMILES comes first, the peptide text is derived from it. Bridges are numbered along the chain shown (N, C = ends). [ ]: non-standard residue; d: D form. The star is where a group is joined. X2 = CC[C@H](C)CCCCC(=O)*; Orn = NCCC[C@H](N)C(=O)O; Dab = NCC[C@H](N)C(=O)O; Mpa = O=C(O)CCS
# Assay: Drug repurposing screens with cells derived from glioblastoma tumor samples (AID 1345199); also: nearly all actives have a fitted effect of over 40% in size
# Conditions: GBM patient neurospheres viability, ATP luminescence, 48 h; at 46 µM (top of the series); tumour line A
# Method in brief: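 Primary testing used CD133+ neurospheres from four GBM patients, seven concentrations, 48 h exposure and ATP-based viability; confirmation added three slower-growing patient lines.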
# % is scaled to controls: 0 for no effect and ±100 for the full control effect.
row,Structure (SMILES),"activity, negative = cell killing"
1,CCC(CN)CC(C)CCNCC(O)CNCC(C)CC(CC)CN (stereo unspecified),-19.2%
2,C=C1CC2C3CCC4=CC(=O)C=C[C@]4(C)[C@@]3(F)[C@@H](O)C[C@]2(C)[C@@]1(O)C(=O)COC(C)=O (stereo partly specified),-20%
3,O=C1O[C@H]2[C@H](O)[C@@H]1OC(O)[C@H]2O (stereo partly specified),-25.4%
4,O=C(Cn1cnnn1)N[C@@H]1C(=O)N2C(C(=O)O)=C(CSc3nncs3)CS[C@H]12,-29.3%
5,CN1CC(O)c2cc(N=NC(N)=O)c(O)cc21 (stereo unspecified),-26.7%
6,O=c1[nH]cnc2[nH]cc(CN3CCCCC3)c12,2.77%
7,CN(C)Cc1ccccc1,-29.4%
8,O=C(O)CC(O)(CC(=O)O)C(=O)O,-28.2%
9,CCCCC(=O)O,-15.7%
10,CC(=O)OCC(=O)[C@@]1(O)[C@H](C)C[C@H]2[C@@H]3C[C@H](F)C4=CC(=O)C=C[C@]4(C)[C@H]3[C@@H](O)C[C@@]21C,-12.7%
11,CCCCCCCCCC(=O)O,-20.2%
12,C=Cc1ccccc1,-1.65%
13,O=C(OCCO)c1ccccc1O,-21.4%

# Same assay, conditions: GBM patient neurospheres viability, ATP luminescence, 48 h; at 46.1 µM (top of the series); tumour line C
row,Structure (SMILES),"activity, negative = cell killing"
1,CCC(CN)CC(C)CCNCC(O)CNCC(C)CC(CC)CN (stereo unspecified),-0.671%
2,C=C1CC2C3CCC4=CC(=O)C=C[C@]4(C)[C@@]3(F)[C@@H](O)C[C@]2(C)[C@@]1(O)C(=O)COC(C)=O (stereo partly specified),-4.46%
3,O=C1O[C@H]2[C@H](O)[C@@H]1OC(O)[C@H]2O (stereo partly specified),16.3%
4,O=C(Cn1cnnn1)N[C@@H]1C(=O)N2C(C(=O)O)=C(CSc3nncs3)CS[C@H]12,1.48% and -8.58%
5,CN1CC(O)c2cc(N=NC(N)=O)c(O)cc21 (stereo unspecified),26.2%
6,O=C(Nc1ccc(/C=C/c2ccc(NC(=O)c3cc(S(=O)(=O)O)c4cccnc4c3O)cc2S(=O)(=O)O)c(S(=O)(=O)O)c1)c1cc(S(=O)(=O)O)c2cccnc2c1O,-10.9%
7,COc1ccc(CNCC(O)COc2ccc3[nH]c(=O)ccc3c2)cc1OC (stereo unspecified),15.6%
8,O=C(O)[C@@H](O)[C@H](O)[C@H](O)[C@@H](O)C(=O)O (tested in a mixture with another compound),-8.08%
9,CC(=O)O[C@H]1CC[C@@]2(C)C(=CC[C@H]3[C@@H]4CC[C@H](C(C)=O)[C@@]4(C)CC[C@@H]32)C1,-12%
10,CC(C)(S)C(=O)N[C@@H](CS)C(=O)O,-15.9% and -10.8%
11,O=c1[nH]cnc2[nH]cc(CN3CCCCC3)c12,-8.31%
12,CCCOc1ccc2nc(NC(=O)OC)sc2c1,-26.8%
13,O=C(O)c1ccccc1[O-].O=C(O)c1ccccc1[O-].[Zn+2],-14.8%
14,CCC(=O)OCC(=O)[C@@]1(OC(=O)CC)[C@H](C)C[C@H]2[C@@H]3CCC4=CC(=O)C=C[C@]4(C)[C@@]3(F)[C@@H](O)C[C@@]21C,-2.15%
15,CN[C@@H]1CCc2[nH]c3ccc(C(N)=O)cc3c2C1,28.3%
16,CN(C)Cc1ccccc1,-2.01%
17,COc1ccc(C(=O)Nc2ccccc2CCC2CCCCN2C)cc1 (stereo unspecified),-23.4%
18,CCCCCCCCCCCCCCCC(=O)OC/C=C(C)/C=C/C=C(C)/C=C/C1=C(C)CCCC1(C)C,0.655%
19,O=C(O)CC(O)(CC(=O)O)C(=O)O,8.12%

row,Structure (SMILES),"activity, negative = cell killing"
1,CCCCC(=O)O,-7.54% and 1.54%
2,CN(C(=O)CO)c1c(I)c(C(=O)NCC(O)CO)c(I)c(C(=O)NCC(O)CO)c1I (stereo unspecified),-4.09%
3,CC(=O)OCC(=O)[C@@]1(O)[C@H](C)C[C@H]2[C@@H]3C[C@H](F)C4=CC(=O)C=C[C@]4(C)[C@H]3[C@@H](O)C[C@@]21C,13.2%
4,C[C@]12CC[C@@H]3c4ccc(OS(=O)(=O)O)cc4CC[C@H]3[C@@H]1CCC2=O,-5.66%
5,COc1cc(C[C@@H]2NCCc3cc(O)c(O)cc32)cc(OC)c1OC,-8.42%
6,CCCCCCCCCC(=O)O,-4.57%
7,C=Cc1ccccc1,3.42%
8,CC[C@H](C)CCCCC(=O)N[C@@H](CCN)C(=O)N[C@H](C(=O)N[C@@H](CCN)C(=O)N[C@H]1CCNC(=O)[C@H]([C@@H](C)O)NC(=O)[C@H](CCN)NC(=O)[C@H](CCN)NC(=O)[C@H](CC(C)C)NC(=O)[C@@H](CC(C)C)NC(=O)[C@H](CCN)NC1=O)[C@@H](C)O (X2-[Dab]T[Dab][Dab][Dab][dL]L[Dab][Dab]T; lactam 4-C),-10.4%
9,CC(C)(C)NC(=O)[C@H]1CC[C@H]2[C@@H]3CC=C4C=C(C(=O)O)CC[C@]4(C)[C@H]3CC[C@]12C,-11%
10,CCOc1ccc(N=C(C)Nc2ccc(OCC)cc2)cc1,-2.07%
11,COc1ccc(CCNCC(O)COc2cccc(C)c2)cc1OC (stereo unspecified),-25.3%
12,C=CS(=O)(=O)O,-10.9%
13,C[C@@H]1C[C@H]2C3C[C@H](F)C4=CC(=O)C=CC4(C)[C@@]3(F)[C@@H](O)CC2(C)[C@@]1(O)C(=O)COC(=O)C(C)(C)C (stereo partly specified),2.01%
14,O=C(OCCO)c1ccccc1O,-4.97%
15,c1cnc2cc3c(cc2n1)[C@@H]1CNC[C@H]3C1,-0.703%
16,COc1ccc(C2NC(=S)N3C(c4ccc(OC)c(OC)c4)NC(=S)N23)cc1OC (stereo unspecified),3.81%
17,CCOc1ccc(C[C@H]2NC(=O)CCSSC[C@@H](C(=O)N3CCC[C@H]3C(=O)N[C@@H](CCCN)C(=O)NCC(N)=O)NC(=O)[C@H](CC(N)=O)NC(=O)[C@H]([C@@H](C)O)NC(=O)[C@H]([C@@H](C)CC)NC2=O)cc1 ([Mpa][dY](Et)ITNCP[Orn]G-NH2; disulfide 1-6),3.43%
18,CCOC(=O)Cc1cccc(-c2cc(CCCCCCc3ccc(O[C@H]4O[C@H](COC(C)=O)[C@@H](OC(C)=O)[C@H](OC(C)=O)[C@@H]4OC(C)=O)c(-c4cccc(CC(=O)OCC)c4)c3)ccc2O[C@H]2O[C@H](COC(C)=O)[C@@H](OC(C)=O)[C@H](OC(C)=O)[C@@H]2OC(C)=O)c1,18%
19,OC(CN1CCCCC1)c1cc(-c2ccccc2)on1 (stereo unspecified),5.87%
